Compound activity deposited in PubChem by National Center for Advancing Translational Sciences (NCATS).
In the library only some 4% were active in any assay of this set; here they are far more common.
D1 agonist: activates the human D1 dopamine receptor | activation, % at 2 µM | HEK293 T-REx D1 cells, calcium flux, agonist mode | 360,000 tested, 1% active | AID 504660; note: 0% is about no effect
Target sequence (P21728 whole entry, looked up): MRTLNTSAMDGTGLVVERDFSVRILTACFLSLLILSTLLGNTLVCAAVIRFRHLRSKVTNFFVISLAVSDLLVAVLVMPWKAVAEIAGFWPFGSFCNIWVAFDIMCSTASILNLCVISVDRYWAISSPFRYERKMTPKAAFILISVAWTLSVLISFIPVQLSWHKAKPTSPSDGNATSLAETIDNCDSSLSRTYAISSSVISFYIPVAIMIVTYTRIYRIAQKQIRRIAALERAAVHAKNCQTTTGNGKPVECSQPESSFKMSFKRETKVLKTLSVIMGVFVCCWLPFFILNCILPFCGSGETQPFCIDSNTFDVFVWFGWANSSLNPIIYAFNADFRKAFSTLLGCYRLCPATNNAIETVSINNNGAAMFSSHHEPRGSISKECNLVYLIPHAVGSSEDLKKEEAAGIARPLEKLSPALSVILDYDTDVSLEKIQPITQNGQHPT
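Agonism was scored from calcium flux recorded over 180 s (1 read/s) after pintool compound addition, following a 10-cycle baseline. Cells were inducible force-coupled HEK293 TREx D1, plated overnight at 30 C and loaded with no-wash calcium dye.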
D1 antag: human D1 dopamine receptor antagonism | 360,000 tested, 3.2% active | HEK293 TREx D1 cells, calcium flux, dopamine EC80; hits give low values | P21728 | AID 504652 | activity change, negative = inhibition, % at 10 µM; in the data active = activity change below about -30%; note: % is set by controls: 0 for no effect and ±100 for the full control effect
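Allosteric or orthosteric antagonism assessed as attenuation of the calcium response to EC80 dopamine, added 180 s after compound, in induced HEK293 Trex D1 cells loaded with no-wash calcium dye.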
GRP78 ERSR act: inducers of ER stress response in human glioma cells; 420,000 tested, 0.02% active; Potency, µM, for the others: at the highest dose activation, most hits filed as activators; U87-MG GRP78 promoter luciferase reporter, 16 h; active = well fitted activation curve with a large enough effect; note: potency is the fitted concentration of half-maximal effect; series mostly up to about 76 µM; % of control where 0% means no effect; nearly all actives have a fitted effect of over 35% in size
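ERSR induction read as luciferase luminescence (Bright-Glo, 10 min at room temperature) in stably transfected human U87-MG glioma cells exposed to compounds for 16 h, using GRP78 as sensor.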
D1 PAM: human D1 dopamine receptor positive modulation; P21728; HEK293 TREx D1 cells, calcium flux, dopamine EC20 potentiation; potentiation, % at 10 µM; 360,000 tested, 0.036% active; AID 504651; in the data active = potentiation above about 30%; note: 0% is about no effect
TRHR PAM: allosteric enhancers of human TRH receptor. P34981. TRHR cells, fluo-8 calcium fluorescence, EC20 TRH enhancement. enhancement, % at 2 µM. 360,000 tested, 0.66% active; in the data active = enhancement above about 30%; note: 0% is about no effect
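Enhancer read-out: after compound pinning and an initial kinetic agonist-mode read, an EC20 of TRH (10 nM final) was injected and fluo-8 calcium signal (Ex 480/Em 530) followed at 1 s/cycle for 100 cycles in TRHR-expressing cells.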
TRHR ag: activates the human TRH receptor. TRHR cells, calcium flux fluo-8, FDSS agonist mode. 360,000 tested, 0.18% active. activation, % at 2 µM; note: 0% is about no effect
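Read-out: compound-evoked intracellular calcium rise in TRHR cells, fluo-8 dye, kinetic FDSS fluorescence at 1 s/cycle following a 10-cycle baseline. Cells cultured overnight before dye loading (30 min–1.5 h, RT).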
* hit, by the source's call; ? = inconclusive; . = no result given; ! = not active in a repeat. Cut-off read from the data, not from the text of the source, unless noted: active = activation above about 30%; inactive = the rest.

SMILES	D1 agonist	D1 antag	GRP78 ERSR act	D1 PAM	TRHR PAM	TRHR ag
CC(=O)c1ccc(NC(=O)c2ccc3c(c2)N(Cc2cccc(Cl)c2)C(=O)c2ccccc2S3(=O)=O)cc1	6	-7	1%	-2	30*	1
COc1ccc2cc1Oc1ccc(cc1)C[C@H]1c3c(cc4c(c3Oc3cc5c(cc3OC)CCN(C)[C@@H]5C2)OCO4)CCN1C	3	-37*	-1%	-4	4	1
CCOc1ccccc1CN1CCN(Cc2[nH]c3ccccc3c2C)CC1CCO (configuration not stated)	56*	-8	3%	-5	8	0
CCOC(=O)c1ccc(NC(=O)N2CCc3ccccc3C2)cc1	13	-39*	5%	-2	-3	0
COc1ccc(Cl)cc1NC(=O)CN(C)C(=O)Cn1cnc2c1c(=O)n(C)c(=O)n2C	1	9	-3%	4	7	0
Cc1ccc(Nc2nc(NCCO)c3ccccc3n2)cc1C	13	-38*	-1%	-11	-5	1
COc1ccc(/C=C/C(=O)Nc2cccc(F)c2)cc1	-1	9	-6%	-1	-1	-1
CCCCn1c(=N)n(CCOc2ccc(C)cc2)c2ccccc21	50*	32	-5%	-3	1	0
O=C1OC(CC(=O)N(Cc2nnc(-c3ccc(Cl)cc3)o2)C2CC2)c2ccccc21 (configuration not stated)	1	-44*	-6%	.	0	0
CC1=NN(c2ccccc2)C(=O)/C1=C\C=C1\N(C)c2ccccc2C1(C)C	44*	-32*	2%	-3	-1	6
Cc1cc(N2CCOCC2)n2ncc(-c3ccc(Cl)cc3)c2n1	2	-33*	-1%	-5	-2	1
CCSc1nnc(NC(=O)C(C)Sc2nc3ccccc3[nH]2)s1 (configuration not stated)	3	10	0%	-3	36*	0
COc1ccc(-c2cn3c(n2)sc2cc(C(=O)NCCCc4ccccc4)ccc23)cc1	-1	-1	0%	-3	5	0
Cc1noc2ncnc(NCc3cccc(Cl)c3)c12	30	-35*	-6%	-6	7	1
Cc1cccc2sc(N(CCCN(C)C)C(=O)COc3ccc(Cl)cc3)nc12	18	-8	-4%	-3	0	2
CCOC(=O)c1nn(-c2ccccc2)c2nc(Nc3ccccc3)cc(=O)n12	6	-6	3%	2	6	1
COc1ccc(CCNc2ncnc3c2cnn3-c2ccc(F)cc2)cc1	-2	-38*	3%	-4	-8	0
CCN(CC)CCCCN1c2ccccc2Sc2ccccc21	35*	-12	-7%	-4	-8	2
C/C(=N\NC(=O)c1ccc(CSc2nncn2C)cc1)c1ccc(Cl)cc1	3	-32*	-1%	-2	5	-1
CC(C)(C)c1cc(C(=O)NNc2cc(C(F)(F)F)ccc2Cl)n(Cc2ccccc2)n1	2	-28	2%	-2	-4	1
Cc1cc(C)c(O)c(CN(C)Cc2cc(Cl)cc(Cl)c2O)c1	.	.	-4%	.	.	.
COc1ccc(C2=NNC(c3cccnc3)=Nc3ccccc32)cc1	1	18	2%	-4	-16	-1
COc1cc(/C=C2/SC(=Nc3ccc(O)cc3)NC2=O)cc(OC)c1O	47*	-5	-3%	-4	6	70*
COCCNC(=O)c1cc(-c2cccs2)on1	-1	-13	?	2	7	0
CCCCn1c(-c2c(Cl)c(C)nn2C)n[nH]c1=S	2	-10	-1%	-6	0	0
SMILES	D1 agonist	D1 antag	GRP78 ERSR act	D1 PAM	TRHR PAM	TRHR ag
CCN(C(=O)COC(=O)Cn1cnc2c1c(=O)n(C)c(=O)n2C)C1CCS(=O)(=O)C1 (configuration not stated)	3	-1	-1%	1	-2	1
O=C(Nc1ccc(Cl)cn1)c1ccccc1SCc1ccccc1	4	-5	2%	-5	-11	0
COc1ccc(CN(CCc2ccccc2)Cc2ccccc2)cc1OC	6	-18	-2%	-4	-11	-1
O=c1oc2c(CN3CCOCC3)c(O)ccc2c2c1CCC2	1	8	-3%	0	8	0
CCn1cc(CNC(=O)c2ccc3nc(Cc4ccc(OC)cc4)oc3c2)cn1	21	-30	-2%	-9	-2	0
COC(=O)c1ccc(NC(=O)CCS(=O)(=O)c2ccc(Br)s2)cc1	1	-52*!	-3%	0	8	-1
O=C(Nc1nc2c(ccc3ccccc32)s1)c1cc([N+](=O)[O-])ccc1N1CCOCC1	6	4	.	1	6	-3
c1cnc(NCCSSCCNc2ncccn2)nc1	.	.	-4%	.	.	.
N#Cc1ccc(-c2ccccc2)nc1SCCN1CCOCC1	-2	-9	0%	-7	8	0
CN1/C(=C\C=[N+](C)c2ccccc2)C(C)(C)c2ccccc21	.	.	-6%	.	.	.
C#CCSc1nnc(CSc2nc3ccccc3s2)n1-c1ccccc1	8	-30*	-6%	-6	6	-1
O=C(CN1CCN(S(=O)(=O)/C=C/c2ccccc2)CC1)Nc1ccccc1N1CCOCC1	2	3	-4%	-1	-8	0
COc1cn(-c2ccccc2)nc1C(=O)Nc1ccccc1	1	2	?	-4	-1	-1
Cc1ccc(N(CC(O)Cn2c3ccccc3c3ccccc32)S(C)(=O)=O)cc1 (configuration not stated)	-1	6	-1%	2	7	0
COc1ccc(NC(=O)c2cc3ccccc3o2)cn1	-1	3	6%	1	41*	0
O=[N+]([O-])c1cc2nc(O)c(O)nc2cc1[N+](=O)[O-]	.	.	-2%	.	.	.
Cc1ccc(-c2cccc(C3CC=CC4C3C(=O)N(Cc3ccccc3)C4c3cc(C)ccc3F)c2)cc1 (configuration not stated)	2	-66*	2%	-10	12	-1
Cc1ccccc1NC(=O)Cc1nc(COC(=O)c2ccc(S(C)(=O)=O)c([N+](=O)[O-])c2)cs1	5	-36*	-14%	-8	-4	-1
CC1CCN(C(=O)C2CCCN(c3ncnc4c3nc3n4CCCCC3)C2)CC1 (configuration not stated)	0	-37*	-1%	0	-4	0
CC(C)(C)c1ccc(C(=O)CSc2n[nH]c(=O)[nH]c2=O)cc1	1	-13	-4%	-1	-2	0
COCc1cc(/C=N\NC(=O)COc2ccccc2)ccc1OC	0	1	-2%	-1	1	0
